Data taken from PubChem BioAssay AID493191 (Broad Institute, 2011).
About 330 (25%) of roughly 1,300 compounds were called active. The rule behind the calls is not given here. These entries were drawn from the full list. A call without a number means that no potency is given here. Potency and affinity values are given separately.

Experiment: growth inhibition of MALME3 cells – cell-based, CellTiter-Glo, cherry-picked, orthogonal assay for MITF inhibitor project, dose response (AID 493191)
Conditions: MALME3 melanoma viability, CellTiter-Glo luminescence, 24 h; series mostly up to 35 µM

| SMILES | outcome |
| --- | --- |
| CC1(C)CC(=O)c2cnc(N3CCc4ccccc43)nc2C1 | inactive |
| Cc1cc(C(=O)CSc2nnc3ccccn23)c(C)n1-c1ccccc1 | inactive |
| COc1ccccc1N(C(=O)CCl)c1cn(C(C)=O)c2ccccc12 | inactive |
| Cn1cc(C(=O)CCl)c2ccccc21 | inactive |
| Cc1ccc2c(C(=O)CCl)c(C)[nH]c2c1 | inactive |
| O=C(Nc1ccc(OC(F)(F)F)cc1)c1[nH]ncc1[N+](=O)[O-] | inactive |
| COC(=O)c1c(C)[nH]c(/C=N/Nc2ccccc2)c1C | inactive |
| COCc1nc(-c2ccc(-c3ccccc3)nc2OC)no1 | inactive |
| C/C(=N\Nc1nccnc1Cl)c1ccc(O)c(C)c1 | inactive |
| Nc1ccc2c(c1)OC1(CCCC1)O2 | inactive |
| COc1cc(OC)cc(-c2oc(=O)c3cc(OC)c(OC)cc3c2C(F)(F)F)c1 | inactive |
| CC1CCN(c2ccc(NC(=O)c3cccnc3)cc2)CC1 | inactive |
| COc1c(C)cccc1C(=O)Nc1ccc(N2CCN(S(C)(=O)=O)CC2)cc1 | inactive |
| CN1CCN(c2ccc(NC(=S)NC(=O)c3cccc4ccccc34)cc2)CC1 | inactive |
| CC(C)(C)c1ccc(C(=O)Nc2ccc(CC(=O)O)cc2)o1 | inactive |
| CCCCOC(=O)Nc1ccc2c(C)cc(=O)oc2c1 | inactive |
| CC(C)N=C(NS(=O)(=O)c1ccccc1)C(Cl)(Cl)Cl | inactive |
| CC(=O)Oc1ccc(C)cc1-n1nc2ccccc2n1 | inactive |
| NC(=O)c1ccccc1NC(=O)/C=C/c1cccc(Cl)c1 | inactive |
| Nc1ccc(-c2ncc(-c3ccccc3)o2)cc1 | inactive |
| N#C/C(=C\c1c[nH]c2ccccc12)C(=O)NC1CC1 | inactive |
| Cc1ccc(NC(=O)c2cc3cccc([N+](=O)[O-])c3[nH]2)cc1 | inactive |
| ClC1(Cl)CC1CSc1nnc(-c2ccncc2)o1 (stereo unspecified) | inactive |
| COc1cc(SC)ccc1C(=O)Nc1ccc(Br)cn1 | inactive |
| COc1ccc(-n2ncc3c(N4CCCCC4)ncnc32)cc1 | inactive |
| Cc1ccc(C(=O)c2coc3ccc(O)c(Cl)c23)cc1 | inactive |

| SMILES | outcome |
| --- | --- |
| COc1cccc(-c2ccc3c(N)c(C(=O)NC4CC4)sc3n2)c1 | inactive |
| O=S(=O)(CC(CN1CCCCC1)N1CCCCC1)c1ccc2ccccc2c1 (stereo unspecified) | inactive |
| Cc1ccc(S(=O)(=O)CC(CN2CCCCC2)N2CCCCC2)cc1 (stereo unspecified) | inactive |
| C=CCC(Nc1ccccc1)C12C=CC(O1)C(C(=O)OC)=C2C(=O)OC (stereo unspecified) | inactive |
| Cc1ccc(C)c(-n2c3nc(=O)[nH]c(=O)c-3cc3cc([N+](=O)[O-])ccc32)c1 | inactive |
| COc1ccc(C2C(C#N)=C(N)Oc3c2oc(CO)cc3=O)cc1 (stereo unspecified) | inactive |
| Cc1ccc(NC(=O)Cc2noc3ccccc23)cc1 | inactive |
| COc1ccccc1C(=O)Nc1nc(-c2ccc(S(=O)(=O)N3CCOCC3)cc2)cs1 | inactive |
| Cc1cnc(NC(=O)c2nn(C)cc2[N+](=O)[O-])s1 | inactive |
| O=C(O)c1cccc(N/N=C/c2cccs2)c1 | inactive |
| O=C(N/N=C/c1cc([N+](=O)[O-])ccc1N1CCNCC1)c1ccc([N+](=O)[O-])cc1 | inactive |
| Cc1cc(C(=O)Nc2ccc([N+](=O)[O-])cn2)cs1 | inactive |
| O=C(O)c1cccc(N/N=C/c2ccc(OC(F)(F)F)cc2)c1 | inactive |
| c1cnc(SCCOc2ccc3c(c2)CCC3)nc1 | inactive |
| Cn1nnnc1Sc1ncnc2scc(-c3cccc(F)c3)c12 | inactive |
| CC1CCCCC1NC(=O)/C(C#N)=C/c1ccccc1F (stereo unspecified) | inactive |
| COc1cccc(NC(=O)c2cnn(-c3ccccc3)c2C)c1 | inactive |
| CCOc1ccc(-c2noc(CCC(=O)O)n2)cc1 | inactive |
| CCOc1ccc(NC(=O)c2ccc3snnc3c2)cc1 | inactive |
| Cc1nc(NC(=O)/C=C/c2ccccc2)n[nH]1 | inactive |
| O=C(Nc1ccc(Cl)cc1)OCc1ccccn1 | inactive |
| O=C(CCCCl)NC(=S)Nc1ccc(N2CCOCC2)cc1 | inactive |
| COc1ccc(C(=O)Nc2ccc3ccccc3c2)cc1OC | inactive |
| O=C(Nc1ccc(N2CCOCC2)cc1)c1cnsn1 | inactive |
| O=C(Nc1ccc2ncccc2c1)c1ccccc1Br | inactive |
| O=C(Nc1ccc2c(c1)OCCO2)c1coc2ccccc2c1=O | inactive |

| SMILES | outcome |
| --- | --- |
| Brc1cccc(/C=N/Nc2nn[nH]n2)c1 | inactive |
| CCN(CC)CC(=O)Nc1scc2c1c(=O)oc1ccccc12 | inactive |
| Cc1ccc(Nc2nnc(-c3ccccc3N)o2)cc1C | inactive |
| C=CCOc1ccc(/C=C/C(C)=N\O)cc1 | inactive |
| O=C(c1cc2ccccc2oc1=O)N(Cc1ccccc1)C1CCS(=O)(=O)C1 (stereo unspecified) | inactive |
| COc1ccc(C(=O)NCC(=O)c2ccccc2)cc1 | inactive |
| NCCN1C(=O)S/C(=C\c2ccc3c(c2)OCO3)C1=O | inactive |
| CC(C)S(=O)(=O)c1csc(C(=O)Nc2ccc(F)cc2)c1N | inactive |
| O=C(NCc1ccc2c(c1)OCO2)c1cc(=O)[nH]c2ccccc12 | inactive |
| CN(C)c1ccc(NC(=S)c2ccccn2)cc1 | inactive |
| N/C(=N\OC(=O)c1ccc(Cl)cc1Cl)c1ccncc1 | inactive |
| Cc1ccc(-n2nnnc2Sc2nc([N+](=O)[O-])nn2C)c(C)c1 | inactive |
| Cc1ccc(-n2cc(CNCCCn3cccn3)c(-c3cccc(C)c3)n2)cc1 | inactive |
| C=C1C(=O)O[C@@]23[C@H]1CC[C@@H](C)[C@@H]2CC[C@@]1(C)O[C@@H]31 | inactive |
| Cc1ccc(C2CC(C(F)(F)F)n3nc(C(=O)NCc4c(C)nn(C)c4C)c(Cl)c3N2)cc1 (stereo unspecified) | inactive |
| Cn1c(/C=C/c2ccc(Cl)cc2)nc2ccccc2c1=O | inactive |
| COc1cccc(-c2csc3ncnc(Sc4nnnn4C)c23)c1 | inactive |
| Cc1ccc(-c2noc(CN3CCCCC3)n2)cc1 | inactive |
| O=C(Nc1ccc(N2CCOCC2)c(Cl)c1)c1cccc(F)c1 | inactive |
| C=CCn1cccc(C(=O)Nc2ccc(C)c(Cl)c2)c1=O | inactive |
| Cc1ccc2nc(NC(=O)CSCC(=O)OCC(=O)c3ccccc3)sc2c1 | inactive |
| O=C(O)c1ccc(N/N=C/c2ccc3nccnc3c2)cc1 | inactive |
| Clc1nccnc1N/N=C/c1ccc(Br)cc1 | inactive |
| CCSC1(SCC)N=C(N)C2(C#N)C(c3ccc(F)cc3)C12C#N (stereo unspecified) | inactive |
